# Compound activity as filed in PubChem BioAssay.
# NS1 inh: blocks influenza NS1 protein function; hit rate 0.4% among 270,000; Potency, µM (highest dose often 46.1 µM); AID 2326; calls by dose curve; further: actives are rising curves; nearly all actives have a fitted effect of over 50% in size
#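 Compounds were scored for reversing the slow growth caused by influenza A NS1 in S. cerevisiae, measured by optical density at 600 nm. Assay medium contained 2% galactose at pH 6.0; NS1-free yeast of the same strain were the positive control.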
# Pf growth 48h: inhibits P. falciparum growth in the first generation, 48 h. Potency, µM (titrated, usually from 28.7 µM), usual class: inhibitors. hit rate 5.9% among 310,000. P. falciparum luciferase growth in erythrocytes, 48 h
#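 Growth was read as firefly luciferase luminescence after a 48 h, 37 C, 5% CO2 exposure of compounds to reporter-bearing P. falciparum cultures (0.1% parasitemia, 2% hematocrit final) in Albumax-supplemented RPMI 1640.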
# Shiga inhibitor: blocks Shiga toxin action in Vero cells. Vero cells, Shiga toxin protein synthesis inhibition reporter. inhibition, % at 38.7 µM. hit rate 9.2% among 290,000; in the data active means inhibition mostly above about 28%, no sharp cut-off; inactive means mostly below about 43%
# Pf growth 96h: P. falciparum growth inhibition at 96 hours; P. falciparum luciferase reporter growth, 96 h; Potency, µM (titrated, usually from 28.7 µM), hits mostly inhibitors; hit rate 6.9% among 320,000
#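 Readout is luminescence from an integrated firefly luciferase in P. falciparum. Red cells, 2% hematocrit and 0.05% parasitemia final, were cultured with compound through two parasite generations (96 hours) at 37 C, 5% CO2.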
# Cycloheximide cs: counter-screen for Shiga toxin inhibitors: cycloheximide protein synthesis inhibition; cell reporter, cycloheximide protein synthesis inhibition counterscreen; max response, %; hit rate 12% among 300,000; AID 2314; in the data active means max response mostly above about 13%, no sharp cut-off; inactive means mostly below about 14%; further: read at 38.3 µM for the half of the compounds with a filed dose
# A number is an active result; i = inactive; ? = inconclusive; nt = no result shown; [ ] = remark or other dose. A selection: hits, their analogues and other compounds. The true share with any hit is near 21%. Unless noted, the call rests on the fitted dose curve; in most records, active means well fitted inhibition curve with a large enough effect; inconclusive means small, poorly fitted or top-dose-only effect, or another doubt; inactive means no such curve, though single readings can be large or run the other way.
SMILES,NS1 inh,Pf growth 48h,Shiga inhibitor,Pf growth 96h,Cycloheximide cs
CCCCc1cc(=O)oc2cc(C)cc(OC(C)C(=O)NCc3ccncc3)c12 (stereo unspecified),i,?,i,?,i
CCOC(=O)C1CCN(C(=O)COC(=O)COc2ccccc2OC)CC1,i,i,i,i,i
CCN(CC)CCNc1ccc(CO)c2sc3ccccc3c(=O)c12,i,3.7µM,i,2.94µM,i
Cc1[nH]c(=O)[nH]c(=O)c1S(=O)(=O)N1CCC(C(=O)NC(C)c2ccccc2)CC1 (stereo unspecified),i,i,i,4.15µM,i
Cc1nnc(N/N=C/c2cccc(OCc3ccc(Cl)c(Cl)c3)c2)n1N,i,13.1µM,46.9,?,39.0
OCC[C@H]1C[C@@H](O)[C@H](O)[C@@]2(CCc3ccccc3O2)O1,nt,i,nt,i,nt
COc1ccc(-c2noc(CCCOc3ccc(Cl)cc3Cl)n2)cc1,i,i,i,i,i
O=C(c1ccco1)N1CCN(c2ccnc3cc(Cl)ccc23)CC1,i,?,i,i,i
O=S(=O)(Nc1ccc(-c2cn3c(n2)SCC3)cc1)c1cccs1,nt,i,i,i,i
c1ccc(-n2nnnc2SCc2cn3ccccc3n2)cc1,i,i,i,nt,i
COc1ccc2c(Cl)c(C(=O)NCCCn3ccnc3)sc2c1,i,?,i,i,19.7
Cc1ccc(S(=O)(=O)N2CCCC(C(=O)Nc3ccc(NC(=O)c4ccccn4)cc3)C2)cc1 (stereo unspecified),i,?,i,nt,9.1
COc1ccccc1C(=O)N(CCC1CCCN1C)c1nc2ccccc2s1 (stereo unspecified),i,i,i,i,25.9
O=C(CSc1nc2ccc(Nc3nc(N4CCOCC4)nc(N4CCOCC4)n3)cc2s1)N1CCOCC1,i,i,i,i,i
CC(C)C(NC(=O)Cc1ccccc1[N+](=O)[O-])C(C)C,i,i,i,12µM,i
COCCC(=O)N1CCC(Oc2ccc(C(=O)N3CCCCC3COC)cc2)CC1 (stereo unspecified),i,i,i,?,i
CC(=O)Nc1ccc(NC(=O)CSc2ccccn2)cc1,i,i,i,i,i
Cc1cc(NCc2ccccn2)n2c(nc3ccccc32)c1C#N,i,?,i,i,i
COc1ccc(OCc2nc3c4c(ncn3n2)-c2ccccc2CC42CCCC2)cc1,i,?,i,13µM,i
CC1CCCC(C)N1C(=O)COc1ccc(-c2nnco2)cc1 (stereo unspecified),i,i,i,i,i
O=C(NCCCn1ccnc1)c1cc2nc(-c3ccc(Br)cc3)cc(C(F)(F)F)n2n1,i,?,i,4.15µM,i
COc1ccc(-c2nc(-c3ccccc3OC)no2)cc1OC,i,i,162,i,66
Cc1nc2ccccc2c(=O)n1NC(=O)c1cccc(Cl)c1,i,nt,i,i,i
O=[N+]([O-])c1ccc(O)c(/C=N/Nc2ccccc2Cl)c1,nt,i,69,i,40
Fc1ccc(-n2nnc(-c3nccs3)n2)cc1,i,i,53.5,i,37.9
SMILES,NS1 inh,Pf growth 48h,Shiga inhibitor,Pf growth 96h,Cycloheximide cs
CCN(CC)S(=O)(=O)c1ccc(C(=O)N2CCN=C2SCc2cccnc2)cc1,i,i,i,i,i
Nc1c(C(=O)Nc2ccc(S(=O)(=O)N3CCCC3)cc2)sc2nc3cc4c(cc3cc12)CCC4,i,1.85µM,21.6,i,27.4
O=C(CNC(=O)c1ccccc1F)NCCN1C(=O)S/C(=C\c2ccccc2Cl)C1=O,i,i,i,i,i
Cc1onc(-c2c(Cl)cccc2Cl)c1C(=O)N=S(C)(=O)c1ccccc1 (stereo unspecified),i,?,i,10.4µM,i
Cc1cc(C)c2c(N)c(C(=O)Nc3nccs3)sc2n1,i,i,i,i,i
O=C(c1cnccn1)N1CCc2c([nH]c3ccccc23)C1c1cccc(Cl)c1 (stereo unspecified),i,?,27.2,?,11.6
CN1C(=O)C(O)(C2CCCCCC2=O)c2ccccc21 (stereo unspecified),i,i,i,i,i
O=C(Nc1ccc2oc(-c3ccncc3)nc2c1)c1ccccc1F,i,i,63,?,i
CC1CCN(C(=O)C2CCN(S(=O)(=O)c3ccc(-n4cnnn4)cc3)CC2)CC1,i,i,i,3.7µM,i
CCCCCCCCCCCCCCCC[N+](C)(C)CCN(Cc1ccc(OC)cc1)c1ncccn1,nt,3.7µM,nt,1.85µM,nt
COc1ccccc1-c1noc(-c2ccccc2)n1,i,i,89,i,49
Cc1ccc(-c2noc(CNc3ccccc3)n2)cc1,i,i,64,i,37
COc1ccc2c(c1OC)CN1CCc3cc4c(cc3[C@@H]1[C@@H]2O)OCO4,i,?,i,9.3µM,i
CCOc1ccc2nc(SCC(=O)NCc3ccco3)sc2c1,i,8.28µM,i,i,18.3
O=C(NC1CCCCC1)N1CCN(S(=O)(=O)c2ccc(F)cc2)CC1,i,i,i,?,i
COc1ccc(N2CCN(C(=O)Cn3cnc4c(cnn4-c4ccc(C)cc4)c3=O)CC2)cc1,nt,i,i,i,i
CCOC(=O)C1CCN(C(=O)COc2ccc(Br)cc2C)CC1,i,i[1.15 µM],i,i,i
O=C1c2cccnc2C(=O)N1c1cccc([N+](=O)[O-])c1,i,i,i,i,i
CCN1/C(=C/c2cccc[n+]2C)Sc2ccc(OC)cc21,i,1.04µM,i,i,i
COc1ccc(Cl)cc1S(=O)(=O)n1c([N+](=O)[O-])cnc1C,i,i,nt,i,i
Cc1ccc(OCc2nc3c4c(ncn3n2)-c2ccccc2CC42CCCC2)cc1,i,?,i,15µM,i
Cc1ccnc(NC(=S)N2CCN(c3cccc(C(F)(F)F)c3)CC2)c1,i,?,i,?,i
COc1ccc(S(=O)(=O)Nc2ccccc2Cl)cc1NC(C)=O,nt,i[5.75 µM],i,i,i
O=C(Cc1ccccc1[N+](=O)[O-])NCc1ccc(Cl)cc1Cl,i,i,87,i,44
Cc1ccc(OCC(=O)Nc2ccc3c(c2)C(=O)NC3=O)c(C)c1,i,i,i,i,i
SMILES,NS1 inh,Pf growth 48h,Shiga inhibitor,Pf growth 96h,Cycloheximide cs
O=C(Nc1nc(-c2ccc(Cl)s2)cs1)c1ccccc1,i,nt,i,9.3µM,42
CC1CCCCN1C(=S)NC(=O)c1cc(Br)ccc1Cl (stereo unspecified),nt,?,nt,13µM,nt
O=C(COC(=O)C12CC3CC(CC(C3)C1)C2)Nc1ccc([N+](=O)[O-])cc1Cl,i,?,i,?,i
CCOc1cc(/C=N/Nc2nnc(C)n2N)ccc1OC(C)=O,i,i,i,?,i
Cc1ccccc1NC(=S)NNC(=O)c1ccco1,i,i,52.5,i,31.8
C=CCNC(=O)c1cc(-c2ccc(Br)cc2)on1,i,i,89.0,i,24.2
On1ccccc1=S,nt,0.83µM,nt,0.59µM,nt
Cc1c(CNC(=O)c2c([N+](=O)[O-])cnn2C)cnn1C,nt,?,i,i,i
O=C(/C=C/c1cn(CC(O)CN2CCCCCC2)c2ccccc12)c1cccs1 (stereo unspecified),i,12µM,i,i,i
Cc1cc(C)c2c(N)c(C(=O)N3CCN(c4ncccn4)CC3)sc2n1,i,i,i,i,30.7
